HSF-1 act – increases HSF-1 driven luciferase reporter signal. NIH3T3-HGL HSF-1 luciferase reporter, MG132, 8 h; 100% = twice DMSO control signal. activation, % at 9 µM. 300,000 compounds, 1.7% hits. AID 504408;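 active = mean replicate activation of at least 50% with a set share of replicates each reaching 50%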
MITF act – increases MITF-driven TRPM1 promoter luciferase signal; activation, % at 12.5 µM; 300,000 compounds, 0.75% hits; AID 588334; SK-MEL-5 TRPM1-promoter luciferase, 24 h; % of positive control, neutral wells = 0;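 active = mean activation of at least 80% with every replicate also reaching 80%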
esBAF inh – blocks esBAF chromatin remodeling in mouse ES cells. AID 602393. Bmi1-luciferase knock-in reporter, 24 h; 100% = twice the neutral-well signal. 350,000 compounds, 2% hits. reporter increase, % at 12.5 µM; in the data active = activation above about 40%;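 also: a rise in the Bmi1 reporter signal indicates esBAF inhibition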
SMARCA2 activ – SMARCA2 function activation, primary screen. MG213 cells, MMTV-luciferase reporter, dexamethasone, overnight. activation, % at 9.1 µM. 370,000 compounds, 1% hits; in the data active = activation above about 7.8%
HSF1 inh – HSF1 inhibition. 300,000 compounds, 0.77% hits. NIH3T3-HGL HSE-luciferase, MG132-induced, luminescence 8 h; active compounds read low. activity change, negative = inhibition, % at 7.5 µM (by protocol);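 active = more than half of replicate wells show activity change below -50%, luminescence cut by over half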;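 also: luciferase reports HSF-1 transcriptional activity via heat shock element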
Wnt act – activators of Wnt/beta-catenin signaling | Wnt/beta-catenin reporter cell assay, activator, plate reader | activation, % at 9.35 µM | 300,000 compounds, 1.2% hits | AID 743398; in the data active = activation above about 30%, passing the limit was not always enough
SMARCA2 act conf – confirmation of SMARCA2 (BRM) function activators; AID 652260; MG213 cells, MMTV-luciferase with dexamethasone, luminescence, overnight; MG213 cells expressing E1A, Rb sequestered; DMSO wells 0%, reference activator 100%; 3,500 compounds, 30% hits; activation, % at 9.1 µM; shares compounds with SMARCA2 activ;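 active = activation above its plate's cutoff, the mean activation of tested wells plus 3 SD, cut at about 7.9% in these data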
VP16 Luc act – GAL4-VP16 reporter activation counter-screen | shares compounds with SMARCA2 activ | HEK293 GAL4-VP16 pG5luc reporter, luciferase luminescence; scaled: DMSO wells 0%, SAHA wells 100% | activation, % at 9.1 µM | 3,500 compounds, 41% hits | AID 686939;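 active = activation above the solvent-only control well mean plus 3 SD, averaged across control plates, cut at about 5.2% in these data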
Large screens that a line does not name were inactive (follow-up assays come after a bar, where shown). This is a sample that favours compounds with a hit; in the whole collection about 4.3% have one here.

CN1CCN(C(=O)C[C@H]2CC[C@H](NC(=O)Cc3ccccn3)[C@@H](CO)O2)CC1	none (no result: HSF-1 act, MITF act, SMARCA2 activ, HSF1 inh, Wnt act)
CCOC(=O)N1CCN(C(=O)c2ccc3oc(CCc4ccccc4)nc3c2)CC1	none (no result: HSF-1 act, MITF act, HSF1 inh)
CN1CCN(c2ccc(NC(=O)c3sc4ccccc4c3Cl)cc2)CC1	SMARCA2 activ 8.4 | SMARCA2 act conf inactive | VP16 Luc act inactive
Cn1c(CN2CCOCC2)nnc1SCC(=O)NCCc1ccccc1	SMARCA2 activ 8.2 (no result: MITF act) | SMARCA2 act conf inactive | VP16 Luc act inactive
CC(=O)NC(=O)c1ccc(-c2ccc(Cl)cc2)o1	SMARCA2 activ 8.5 | SMARCA2 act conf inactive | VP16 Luc act inactive
COCc1ccc(C(=O)N(C)CC2CCCN(CCc3ccc(OC)cc3)C2)o1 (stereo unspecified)	esBAF inh 50, SMARCA2 activ 9.8 | SMARCA2 act conf inactive | VP16 Luc act inactive
COc1ccc(C(=O)COC(=O)CCc2ccccc2)cc1	none
CCOC(=O)COc1ccccc1C1Nc2ccccc2C(=O)N1c1cccc(Cl)c1 (stereo unspecified)	MITF act inconclusive, SMARCA2 activ 8.2 (no result: esBAF inh) | SMARCA2 act conf inactive | VP16 Luc act 6.0
CN(C)CCCNC(=O)C[C@H]1C[C@H](C(=O)N2CCOCC2)[C@@]2(CCC3CCCC3)c3[nH]c4cc(-c5ccco5)ccc4c3CCN2C1=O	SMARCA2 activ 8.2 (no result: HSF-1 act, HSF1 inh) | SMARCA2 act conf inactive | VP16 Luc act inactive
C[C@@H]1CN([C@@H](C)CO)S(=O)(=O)c2ccc(C#C[C@@H](C)O)cc2O[C@@H]1CN(C)C(=O)C1CCC1	none (no result: HSF-1 act, MITF act, SMARCA2 activ, HSF1 inh, Wnt act)
CN(C(=O)COC(=O)Cc1c(F)cccc1Cl)c1c(N)n(Cc2ccccc2)c(=O)[nH]c1=O	SMARCA2 activ 9.4 (no result: HSF-1 act, HSF1 inh) | SMARCA2 act conf inactive | VP16 Luc act inactive
CN1/C(=C\C(=O)COC(=O)c2ccc(O)cc2)C(C)(C)c2ccccc21	none
CCCNC(=O)C[C@@H]1C[C@@H]2c3cc(NS(=O)(=O)c4ccccc4)ccc3O[C@@H]2[C@H](CO)O1	none (no result: HSF-1 act, MITF act, SMARCA2 activ, HSF1 inh, Wnt act)
COCC1CCCN(C(=O)c2ccc3oc(CCCc4ccccc4)nc3c2)C1 (stereo unspecified)	none
COc1cc(C2Nc3ccccc3C(=O)N2c2ccc(Cl)cc2)c(Cl)cc1OCC(=O)O (stereo unspecified)	SMARCA2 activ 10, Wnt act 48 (no result: esBAF inh) | SMARCA2 act conf 12 | VP16 Luc act 9.5
C=CCNCC(=O)N1N=C(c2ccc3ccccc3c2)CC1c1ccc(OC)cc1 (stereo unspecified)	none (no result: esBAF inh)
COC(=O)c1c(C)[nH]c(C(=O)/C=C/c2ccccc2F)c1C	HSF-1 act 66, MITF act inconclusive, SMARCA2 activ 15 | SMARCA2 act conf 9.1 | VP16 Luc act 9.7
COc1ccc(-n2cccc2C=O)cc1	none (no result: esBAF inh, Wnt act)
CS(=O)(=O)Nc1cccc(C2=NN(S(C)(=O)=O)C(c3ccc4c(c3)OCO4)C2)c1 (stereo unspecified)	SMARCA2 activ 9.1 (no result: esBAF inh) | SMARCA2 act conf inactive | VP16 Luc act 7.1
Cc1occc1-c1nnc(SCC(=O)N2CCCCC2C)o1 (stereo unspecified)	none (no result: HSF-1 act, HSF1 inh)
C[C@H](CO)N1C[C@H](C)[C@H](CN(C)CC2CCCCC2)OCCCC[C@H](C)Oc2ccc(NC(=O)Nc3ccc(F)cc3)cc2C1=O	none (no result: HSF-1 act, MITF act, SMARCA2 activ, HSF1 inh, Wnt act)
Cc1ccc(/C=C/c2nnc(-c3cccc(C)c3)o2)cc1	esBAF inh 53, SMARCA2 activ 9.3 | SMARCA2 act conf inactive | VP16 Luc act inactive
C[C@H](CO)N1C[C@H](C)[C@@H](CN(C)S(=O)(=O)c2ccc(Cl)cc2)Oc2c(NC(=O)Nc3ccc(F)cc3)cccc2C1=O	none (no result: HSF-1 act, MITF act, SMARCA2 activ, HSF1 inh, Wnt act)
Cc1ccc(NNC(=O)c2c(F)cccc2Cl)cc1C	SMARCA2 activ 8.1 (no result: MITF act, esBAF inh) | SMARCA2 act conf inactive | VP16 Luc act inactive
C[C@H](CO)N1C[C@H](C)[C@H](CN(C)C(=O)c2ccncc2)OCCCC[C@H](C)Oc2ccc(NC(=O)CCC(F)(F)F)cc2C1=O	none (no result: HSF-1 act, MITF act, SMARCA2 activ, HSF1 inh, Wnt act)
Cc1cccc(/C=N/Nc2ccc3ccccc3n2)c1	none
[O-]/[N+](=C\c1ccccc1)c1ccccc1	none (no result: HSF-1 act, HSF1 inh)
O=c1c2ccccc2nc2c3ccccc3c(NCc3ccco3)nn12	SMARCA2 activ 13 (no result: MITF act, esBAF inh, Wnt act) | SMARCA2 act conf 10 | VP16 Luc act inactive
